According to the supplement of paper PMC9446081:
± gives the standard deviation of the averaged measurements.

The molecules below were run against T1, MurD (UniProt P14900) (assay: relative enzymatic activity vs untreated control (fraction); higher = less inhibition). Settings: 100 µM; incubation time: 2 h at 37 C.
T1 sequence (whole entry): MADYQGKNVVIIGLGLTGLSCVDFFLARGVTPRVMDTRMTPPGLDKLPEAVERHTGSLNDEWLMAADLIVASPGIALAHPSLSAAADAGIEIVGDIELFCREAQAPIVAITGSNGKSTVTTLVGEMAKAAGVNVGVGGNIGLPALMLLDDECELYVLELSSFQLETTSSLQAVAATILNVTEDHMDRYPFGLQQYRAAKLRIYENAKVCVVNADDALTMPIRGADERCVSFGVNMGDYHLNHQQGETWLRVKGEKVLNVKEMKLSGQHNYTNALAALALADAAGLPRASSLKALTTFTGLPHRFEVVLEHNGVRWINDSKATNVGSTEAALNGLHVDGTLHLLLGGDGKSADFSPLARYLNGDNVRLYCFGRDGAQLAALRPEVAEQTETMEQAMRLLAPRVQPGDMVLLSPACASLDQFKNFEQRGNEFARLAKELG
Experimental: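 In vitro enzymatic inhibition assays (ProFoldin kits) for 12 purified essential E. coli enzymes or complexes, each treated with 218 active antibacterial compounds at 100 µM for 2 h at 37°C. Read-outs were fluorescence or absorbance (phosphate detection, dye binding), converted to activity via standard curves and expressed relative to untreated DMSO controls.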

SMILES	relative enzymatic activity
CN(C)[C@@H]1C(=O)[C@@H](C(N)=O)C(=O)[C@@]2(O)C(=O)[C@H]3C(=O)c4c(O)ccc(Cl)c4[C@@](C)(O)[C@H]3C[C@@H]12	0.607 ± 0.41
CN[C@H]1C[C@@H](N)[C@H](O)[C@@H](O[C@@H]2O[C@H](CO)[C@H](O)[C@@H]3O[C@@]4(O[C@H]23)O[C@H]([C@@H](N)CO)[C@H](O)[C@H](O)[C@H]4O)[C@@H]1O	0.592 ± 0.39
CN(C)[C@@H]1C(=O)C(C(N)=O)=C(O)[C@@]2(O)C(O)=C3C(=O)c4c(O)cccc4[C@](C)(O)[C@H]3C[C@@H]12	0.606 ± 0.43
Cc1c(N)nc([C@H](CC(N)=O)NC[C@@H](N)C(N)=O)nc1C(=O)N[C@H](C(=O)N[C@@H](C)[C@H](O)[C@@H](C)C(=O)N[C@@H](C(=O)NCCc1nc(-c2nc(C(=O)NCCC[S+](C)C)cs2)cs1)[C@@H](C)O)[C@@H](O[C@H]1O[C@H](CO)[C@H](O)[C@@H](O)[C@H]1O[C@H]1O[C@H](CO)[C@@H](O)[C@H](OC(N)=O)[C@@H]1O)c1c[nH]cn1	0.969 ± 0.9
CC(=O)[O][Hg][c]1ccccc1	0.226 ± 0.14
O=[N+]([O-])C(Br)(CO)CO	0.486 ± 0.48
O=[N+]([O-])c1ccc(N(CCO)CCO)c2c1no[n+]2[O-]	0.623 ± 0.41
CN(C)[C@@H]1C(=O)[C@H](C(N)=O)C(=O)[C@@]2(O)C(=O)[C@@H]3C(=O)c4c(O)cccc4[C@@](C)(O)[C@H]3C[C@@H]12	0.603 ± 0.41
[O-][n+]1ccccc1[S][Zn][S]c1cccc[n+]1[O-]	0.587 ± 0.4
Cc1c(N)nc([C@H](CC(N)=O)NC[C@@H](N)C(N)=O)nc1C(=O)N[C@H](C(=O)N[C@@H](C)[C@H](O)[C@@H](C)C(=O)N[C@@H](C(=O)NCCc1nc(-c2nc(C(=O)NCCC[S+](C)C)cs2)cs1)[C@@H](C)O)[C@@H](O[C@H]1O[C@H](CO)[C@H](O)[C@@H](O)[C@H]1O[C@H]1O[C@H](CO)[C@@H](O)[C@H](OC(N)=O)[C@@H]1O)c1cnc[nH]1	0.624 ± 0.45
CCCCCCCCCCCCCCCC[N+](C)(C)C.[Br-]	0.256 ± 0.17
O=S(=O)(O)O.Oc1cccc2cccnc12	0.564 ± 0.35
Oc1cc(Cl)ccc1Oc1ccc(Cl)cc1Cl	0.759 ± 0.41
CN1C(=O)[C@]23CC4=CC=C[C@H](O)[C@H]4N2C(=O)[C@@]1(CO)SS3	0.574 ± 0.39
C[CH2][Hg][S]c1ccccc1C(=O)[O-].[Na+]	0.657 ± 0.43
CCCCCCCCCCCCCCCC[n+]1ccccc1.[Cl-]	0.0847 ± 0.0065
CCCCCCCCCCCCCCCC[n+]1ccccc1	0.191 ± 0.13
O=C1C=C2C(=CCOC2O)O1 (centres undefined)	0.611 ± 0.42
COP(=S)(OC)Oc1cc(Cl)c(Cl)cc1Cl	0.655 ± 0.44
Cc1nc2c(=O)n(C)c(=O)nc-2n(C)n1	0.174 ± 0.24
CCn1cc(C(=O)[O-])c(=O)c2cc3c(cc21)OCO3.[K+]	0.598 ± 0.42
Cn1ncnc2c(=O)n(C)c(=O)nc1-2	0.598 ± 0.36
CNC1C(O)C(OC2C(N)CC(N)C(OC3OC(C(C)O)C(O)C(O)C3N)C2O)OCC1(C)O (centres undefined)	0.592 ± 0.38
CC(=O)Oc1ccc(Cl)c2cccnc12	0.611 ± 0.41
